Reference: the supplement of paper PMC13380429
A number with no mark means an inactive call.

System: Vero E6 infected with SARS-CoV-2
Assay: inhibition of SARS-CoV-2 cytopathic effect; higher = more antiviral protection, active = above 15
Conditions: 48 h

| SMILES | inhibition of SARS-CoV-2 cytopathic effect (1 nM) [%] | inhibition of SARS-CoV-2 cytopathic effect (8.33 nM) [%] | inhibition of SARS-CoV-2 cytopathic effect (100 nM) | inhibition of SARS-CoV-2 cytopathic effect (833.33 nM) [%] | inhibition of SARS-CoV-2 cytopathic effect (10000 nM) [%] |
| --- | --- | --- | --- | --- | --- |
| OCc1cc(C(O)CNCCCCCCOCCCCc2ccccc2)ccc1O (stereo not given) [salmeterol] | 0.19 | 2.26 | 10.4% | 1.95 | -1.77 |
| COc1cc(N)c(Cl)cc1C(=O)NC1CN2CCC1CC2 (stereo not given) [zacopride] | 0.12 | -0.23 | -1.28% | -2.33 | -4.26 |
| CCOCCn1c(C2CCN(CCc3ccc(C(C)(C)C(=O)O)cc3)CC2)nc2ccccc21 [bilastine] | -1.57 | -0.88 | -1.39% | -1.14 | -0.38 |
| Cn1c(COP(=O)(NCCBr)NCCBr)cnc1[N+](=O)[O-] | -3.18 | -1.04 | 0.12% | -0.54 | -3.06 |
| CC1OC2(CS1)CN1CCC2CC1 (stereo not given) [cevimeline] | -0.26 | -0.65 | -1.15% | -0.01 | -1.57 |
| CC(=O)Nc1cccc(-n2c(=O)n(C3CC3)c(=O)c3c(Nc4ccc(I)cc4F)n(C)c(=O)c(C)c32)c1 [trametinib] | -1.42 | -7.51 | -14.6% | -16.9 | -17.4 |
| COc1cc2c(cc1OC)CN(CCc1ccc(NC(=O)c3cccc4c(=O)c5cccc(OC)c5[nH]c34)cc1)CC2 [elacridar] | 14.2 | 2.41 | 0.67% | -0.09 | -4.73 |
| Cc1cc(OCc2nc(-c3ccccc3Cl)cs2)ccc1OCC(=O)O [GPR120-modulator-1] | -0.13 | 2.43 | -1.19% | -1.62 | -2.32 |
| OCCN1C[C@H](O)[C@@H](O)[C@H](O)[C@H]1CO [miglitol] | -4.01 | -3.41 | 52.1% (active) | -3.71 | -4.78 |
| Cn1c2cc([S+](C)[O-])sc2c2cnn(Cc3cccc(N)c3)c(=O)c21 (stereo not given) | -0.28 | -0.88 | 5.04% | 3.73 | 4.31 |
| CCc1cc2c(s1)-n1c(C)nnc1CN=C2c1ccccc1Cl [etizolam] | 2.37 | 2.54 | -2.3% | 3.16 | 2.75 |
| Nc1nc2c(cnn2CCc2ccccc2)c2nc(-c3ccco3)nn12 | 1.74 | 1.86 | -4.65% | -2.26 | -2.96 |
| C[C@H]1C[C@@H]2[C@H]([C@@H](O)C[C@@]3(C)[C@H]2CC[C@]3(O)C(=O)CO)[C@@]2(C)C=CC(=O)C=C12 [methylprednisolone] | 0.61 | 3.49 | -1.8% | 0.94 | 0.36 |
| CC(CNS(=O)(=O)C(C)C)c1ccc(-c2ccc(C#N)cc2)cc1 (stereo not given) | -2 | 0.02 | 0.68% | 0.84 | 0.85 |
| NC(=O)c1ccccc1O [salicylamide] | -0.95 | 2.62 | 5.65% | 3.83 | 0.13 |
| CC(C[N+](C)(C)C)OC(N)=O (stereo not given) [bethanechol] | -5.4 | 2.96 | -4.87% | -5.89 | -6.25 |
| O=C1c2cccc3c2[C@H](CCC3)CN1[C@@H]1CN2CCC1CC2 [palonosetron] | -2.25 | -0.74 | -0.65% | -0.13 | -0.75 |
| Oc1ccc2[nH]cc(C3=CCNCC3)c2n1 | 6.34 | 6.88 | -4.05% | -1.7 | -2.6 |
| N#Cc1ncccn1 [2-cyanopyrimidine] | 4.29 | 5.63 | 4.71% | 6.33 | 4.34 |
| NC(=O)c1ccc(I)c([N+](=O)[O-])c1 [iniparib] | 0.64 | 1.76 | 0.16% | 2.29 | 3.53 |
| CC(N)Cc1ccc(O)cc1 (stereo not given) [hydroxyamphetamine] | 1.55 | -1.8 | 2.28% | 0.63 | 1.86 |
